# Publication PMC4336329 (PLoS ONE, 2015)
# The campaign covered roughly 310,000 compounds. About 14,000 (4.5%) showed an effect of 50% or more. Effects have a minus sign here. The list comes from a sample in which strong results are over-represented; it also holds similar structures and randomly drawn compounds.
# Target: human ether-à-go-go-related gene (hERG) potassium channel (human, UniProt Q12809)
# Assay: primary screen, population patch clamp on CHO cells stably expressing hERG; higher = less effect of the substance
# 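Note: peak tail current of the secondary pulse compared with the same well before compound.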
# Chain of human ether-à-go-go-related gene (hERG) potassium channel (Q12809 whole entry, looked up): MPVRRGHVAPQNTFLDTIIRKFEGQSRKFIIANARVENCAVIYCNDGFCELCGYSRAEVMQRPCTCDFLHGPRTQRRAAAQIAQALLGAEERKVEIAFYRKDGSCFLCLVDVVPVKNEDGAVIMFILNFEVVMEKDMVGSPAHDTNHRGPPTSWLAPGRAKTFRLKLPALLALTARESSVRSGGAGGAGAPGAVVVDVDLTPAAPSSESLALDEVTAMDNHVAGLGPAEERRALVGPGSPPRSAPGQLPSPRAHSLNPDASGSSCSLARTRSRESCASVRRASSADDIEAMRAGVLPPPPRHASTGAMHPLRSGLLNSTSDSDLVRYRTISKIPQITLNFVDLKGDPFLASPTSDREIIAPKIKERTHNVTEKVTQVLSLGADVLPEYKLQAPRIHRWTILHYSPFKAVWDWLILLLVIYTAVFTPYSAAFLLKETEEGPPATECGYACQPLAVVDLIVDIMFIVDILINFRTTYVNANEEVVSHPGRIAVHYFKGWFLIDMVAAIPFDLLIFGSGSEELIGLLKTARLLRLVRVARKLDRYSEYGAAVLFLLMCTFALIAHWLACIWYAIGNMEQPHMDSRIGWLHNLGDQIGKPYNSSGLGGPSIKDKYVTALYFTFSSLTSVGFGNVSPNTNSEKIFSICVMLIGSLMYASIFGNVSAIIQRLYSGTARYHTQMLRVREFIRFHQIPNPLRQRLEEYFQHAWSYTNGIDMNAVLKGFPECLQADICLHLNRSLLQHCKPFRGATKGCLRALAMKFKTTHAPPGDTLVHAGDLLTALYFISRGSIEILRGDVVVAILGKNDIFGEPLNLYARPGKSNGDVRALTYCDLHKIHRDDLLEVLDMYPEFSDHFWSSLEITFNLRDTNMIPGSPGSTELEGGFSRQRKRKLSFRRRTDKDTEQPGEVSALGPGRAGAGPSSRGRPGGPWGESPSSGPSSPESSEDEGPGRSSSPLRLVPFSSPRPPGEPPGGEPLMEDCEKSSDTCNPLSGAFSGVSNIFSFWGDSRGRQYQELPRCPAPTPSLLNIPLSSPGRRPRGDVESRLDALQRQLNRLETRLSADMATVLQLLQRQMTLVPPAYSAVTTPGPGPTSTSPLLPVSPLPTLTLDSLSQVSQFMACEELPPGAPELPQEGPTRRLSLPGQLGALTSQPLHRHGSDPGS
row,Structure (SMILES),"hERG current change (%, negative = inhibition) at 10uM"
1,COc1ccc(C(C)(C)C)cc1NC(=O)c1cc(S(=O)(=O)N(C)C)ccc1N1CCCC1,-60%
2,COC(=O)[C@@H]1C[C@@H]2CC[C@@H](O)C[C@@H]2N1Cc1ccc(Cl)cc1,23.7%
3,O=C(NCc1cccs1)c1cc(-c2cccc(Cl)c2)on1,-16.1%
4,N#Cc1cc2ccccc2nc1SCC(=O)NC1CC1,4.58%
5,O=[N+]([O-])c1cccc(S(=O)(=O)Nc2ccc(S(=O)(=O)N3CCCC3)cc2)c1,2.95%
6,O=C(c1ccco1)N1CCN(c2ncnc3c2[nH]c2ccc(Cl)cc23)CC1,-65.2%
7,CC(NC(=O)c1cc(S(=O)(=O)N2CCCC2)cn1C)c1ccccc1 (stereo not shown),-0.137%
8,O=C(COC(=O)Cc1cccc2ccccc12)Nc1ccccc1-c1ccccc1,9.26%
9,CCc1ccc(S(=O)(=O)Nc2c(C)n(C)n(-c3ccccc3)c2=O)cc1,-2.47%
10,COc1ccc2cc3cc(C(=O)NCCCN4CCC(C)CC4)oc3nc2c1,-58.5%
11,CCN(C(=O)COC(=O)c1c(C)nsc1NC)c1ccccc1,-11.9%
12,O=C(NCCO)c1ccc(Oc2ccc(C(F)(F)F)cc2[N+](=O)[O-])cc1,-0.131%
13,CCC[n+]1c2ccccc2cc2ccccc21.[I-],23.7%
14,Cc1ccc(OCCCCN2CCc3ccccc3C2)c(C)c1.Cl,-34.1%
15,COc1cc2c(cc1OC)CN(C(=O)c1cc(Cl)nc(Cl)c1)CC2,12.1%
16,COc1ccc(Cc2nnc(SCc3nc4ccccc4c(=O)[nH]3)n2C)cc1,-11.9%
17,CCc1ccc(NC(=O)NCCN2CCN(c3ccc(OC)cc3)CC2)cc1,-14.1%
18,O=C(CCCC(=O)N(CC(=O)NC1CCCCC1)c1ccc(F)cc1)Nc1ccccn1,7.12%
19,COc1ccccc1CN1CC(C(=O)NCCN(C)CCc2ccccc2)CCC1=O (stereo not shown),-65.7%
20,N#CCCn1cc(/C=N/NC(N)=S)c(-c2ccccc2)n1,-28%
21,COc1cc2c(cc1OC)C1=C(C#N)CCC(=O)N1CC2,5.55%
22,CCCN1CCN(CCCNC(=O)CCn2nc(-c3ccccc3)ccc2=O)CC1,-47.4%
23,NC(=O)c1cc([N+](=O)[O-])ccc1N1CCCCC1,-17.2%

row,Structure (SMILES),"hERG current change (%, negative = inhibition) at 10uM"
1,Cc1ccc(CN2C(=O)CCC2C(=O)NCCN(CC(C)C)CC(C)C)cc1 (stereo not shown),-13.4%
2,CCC(C(=O)NCCC1=CCCCC1)n1nc(C)c2c(C)n(-c3ccccc3)nc2c1=O (stereo not shown),-48.6%
3,CCN(CC)c1cc(C)c2cc(NC(=O)c3cccs3)ccc2n1,-72.2%
4,NC(=O)C(c1ccc(Cl)cc1)c1ccc(Sc2ccc(Cl)cc2)nn1 (stereo not shown),-9.96%
5,Cc1ccnc(SCc2cn3c(C)cc(C)nc3n2)n1,-3.93%
6,CCn1nc(C(=O)OCC(=O)c2cc(C)n(Cc3cccs3)c2C)c2ccccc2c1=O,7.14%
7,Cc1ccc(C)c(S(=O)(=O)NCCCc2ccccc2)c1,-1.65%
8,CN(C)c1ccc(C2SCCN2C(=O)c2ccc([N+](=O)[O-])cc2)cc1 (stereo not shown),-66.7%
9,C/C(=N\N=C1\NC(=O)CC(C(=O)O)S1)c1ccc(F)cc1 (stereo not shown),0.193%
10,COc1ccc(-n2c(Cc3cccn3C)nnc2SCC(=O)Nc2ccc(C)cc2)cc1,-26.4%
11,O=C(CSc1nnc(-c2cccnc2)n1Cc1ccccc1)NCc1ccco1,-1.17%
12,Cc1cc([N+](=O)[O-])nn1CC(=O)Nc1ccc(F)cc1,6.31%
13,O=c1oc2ccccc2c(N2CCCC2)c1CN1CCCC1,13%
14,CCOc1ccc(CN(C)C(C)C(=O)NCc2ccccc2)cc1 (stereo not shown),-54.8%
15,CC(C)CCNC(=O)C(c1ccncc1)N(C(=O)Cn1nnc(-c2ccc(F)cc2)n1)c1ccccc1F (stereo not shown),-24.2%
16,CCN(CC)c1ccc(/C=C2/C(=O)ON=C2C)cc1,-20.9%
17,CCOC(=O)C1(CCOc2ccccc2)CCN(Cc2ccc(-n3cccn3)cc2)CC1,-84.1%
18,c1ccc(CCCCN2C(Nc3ccccc3)=NC[C@@H]2Cc2ccccc2)cc1,-71.5%
19,O=C(CSc1ncn[nH]1)Nc1cccc2ccccc12,3.88%
20,COc1ccc(NC(=O)[C@@H]2CC=C[C@@H]3CCN(Cc4ccccc4)C(=O)[C@@H]32)cc1,-8.12%
21,CC(CC(=O)N1CCN(c2ccccc2)CC1)S(=O)(=O)c1ccc2c(c1)NC(=O)CS2 (stereo not shown),-34.6%
22,Cc1cccc(-c2nc3ccccc3c3nncn23)c1,-12.1%
23,CC(C)CCNC(=O)C12CN(Cc3ccccc3)CC1C(c1cccc([N+](=O)[O-])c1)=NO2 (stereo not shown),-32.9%

row,Structure (SMILES),"hERG current change (%, negative = inhibition) at 10uM"
1,O=C(Nc1cccc(S(=O)(=O)N2CCOCC2)c1)C1CCCC1,-4.03%
2,COCCN1CCN(C(=O)c2ccc3c(c2)S(=O)(=O)c2ccccc2C3=O)CC1,-1.17%
3,Cc1cccc(Nc2nc3c(c(=O)n(C)c(=O)n3C)n2CC(O)CO)c1 (stereo not shown),-0.943%
4,Cc1cccc(CSc2nc3c(c(-c4cccs4)c2C#N)CN(C)CC3)c1,-13.1%
5,COc1ccc(OCC(O)CNC(=O)c2ccccc2)cc1 (stereo not shown),9.92%
6,COC(=O)C(Sc1nc(C)cc(C)c1C#N)c1ccccc1 (stereo not shown),-10.6%
7,Cc1ccc([N+](=O)[O-])c(OCCCN2CCCCCC2)c1.O=C(O)C(=O)O,-58.6%
8,OCC(O)CSc1nc(-c2ccccc2)nc2c1CCC2 (stereo not shown),2.22%
9,COc1ccc2cc(-c3cc(C(=O)OCC(=O)NC4CCS(=O)(=O)C4)c4ccccc4n3)ccc2c1 (stereo not shown),16.1%
10,CCN1CCN(C(c2cccs2)C(C)NC(=S)NC2CCCCC2)CC1 (stereo not shown),-60.8%
11,Cc1ccc(Oc2cc(NN3CCCCC3)c([N+](=O)[O-])cc2[N+](=O)[O-])c([N+](=O)[O-])c1,-10.3%
12,COc1cccc(C(=O)NC2CC3CCCC(C2)N3S(=O)(=O)c2ccccc2)c1 (stereo not shown),-75.8%
13,O=c1cccc2n1CC1CC2CN(S(=O)(=O)c2ccccc2)C1 (stereo not shown),-3.59%
14,O=C(NC(=S)Nc1ccccc1N1CCOCC1)c1cccc([N+](=O)[O-])c1,17.6%
15,Nc1nccnc1C(=O)OCC(=O)N1CCN(S(=O)(=O)c2ccc(Cl)cc2)CC1,-15.4%
16,O=S(=O)(Nc1ccc(O)cc1)c1cccc2cccnc12,10.2%
17,Cc1ccc(N(CC(=O)N2CCOCC2)S(=O)(=O)c2ccccc2)cc1,-2.35%
18,S=c1[nH]nc(-c2ccncc2)n1/N=C/C(Cl)=C\c1ccccc1,23.3%
19,COc1ccc(C(=O)N2CCCC2(C#N)c2ccccc2)cc1[N+](=O)[O-] (stereo not shown),-41%
20,O=C(C1=C[C@@H](c2ccccc2)C[C@@H](OCCCCO)O1)N1CCN(Cc2ccc3c(c2)OCO3)CC1,-55.2%
21,COc1ccc(C)cc1NC(=O)CCN1CCN(C/C=C/c2ccccc2)CC1,-77.1%
22,CC(NC(=O)C1CCC(=O)N1Cc1ccccc1Cl)c1ccccc1 (stereo not shown),12.8%
23,COc1ccc(C2C(C(=O)c3ccc(C)o3)=C(O)C(=O)N2Cc2ccco2)cc1OC (stereo not shown),21%

row,Structure (SMILES),"hERG current change (%, negative = inhibition) at 10uM"
1,O=C(Nc1ccccc1)C1=C[C@@H](c2coc3ccccc3c2=O)C[C@@H](OCCCCO)O1,-41.1%
2,O=C(Nc1cccc(F)c1)C1CCCCC1,-9.22%
3,Cc1cc(OCCN2CCC(Cc3ccccc3)CC2)ccc1[N+](=O)[O-].O=C(O)C(=O)O,-79.1%
4,COc1cc(CN2CCN(C(=O)Cc3ccccc3)CC2)cc(OC)c1OC.O=C(O)C(=O)O,-0.522%
5,CC(=O)CCc1ccc(OCCCCN2CCC(Cc3ccccc3)CC2)cc1.O=C(O)C(=O)O,-79.5%
6,C/C(=N\Nc1ccccn1)c1ccc(OC(F)F)cc1,-71.3%
7,Cc1ccc(S(=O)(=O)N(CC(O)CN2CCCCC2)c2ccccc2)cc1.Cl (stereo not shown),-67.9%
8,CCCCCn1c(=O)[nH]c2cc(C(=O)NCCCN3CCCCC3)ccc2c1=O,-33.5%
9,Cc1cc(NC(=O)C2CCCN2C(=O)Nc2c(C)cccc2C)ccc1-n1cnnn1 (stereo not shown),-10.9%
10,CCCn1ncc(CN2CCN(CCc3ccccc3)C(CCO)C2)c1C (stereo not shown),-46.9%
11,COc1ccc(C(=O)Nc2ccc(N3CCN(C(C)=O)CC3)cc2)cc1[N+](=O)[O-],11.7%
12,CCOC(=O)c1ccc2c(c1)nc(COc1ccc3ccccc3c1)n2CC,3.73%
13,Cc1cccc(C(=O)NCCN2CCN(c3ccccc3)CC2)c1.Cl,-37.1%
14,CCOC(=O)c1oc2ccccc2c1NC(=O)c1ccc(Cl)s1,11.7%
15,CC(C)(C)c1ccc(OCCC(=O)Nc2cccc(S(=O)(=O)N3CCCCC3)c2)cc1,16.4%
16,Cc1ncc(CN2CCN(CCC(C)C)C(CCO)C2)s1 (stereo not shown),-20.1%
17,COCCn1c(-c2ccc(OC)cc2)cnc1SCC(=O)Nc1cccc2ccccc12,-21.8%
18,COc1ccccc1N1CCN(C(=O)CCN2C(=O)c3cccc4cccc(c34)C2=O)CC1,15.5%
19,CCOC(=O)COc1ccc(S(=O)(=O)N2CCN(c3ccc(OC)cc3)CC2)cc1,0.759%
20,COc1ccc(C[C@H]2CN3C(=NC[C@@H]3Cc3ccc(O)cc3)N2CCNC(=O)c2ccc(C)c(Br)c2)cc1,-74.3%
21,COc1ccc(CCNC(=O)C2CCN(S(=O)(=O)c3ccc4nc5c(c(C(=O)O)c4c3)CCCC5)CC2)cc1OC,1.65%
22,COc1ccc(OC)c(-n2c(SCC(C)=O)nnc2-c2cccc(S(=O)(=O)N(C)C)c2)c1,-16.9%
